Source: PubChem BioAssay
Shiga toxin inh – blocks Shiga toxin action in Vero cells; Vero cells, Shiga toxin protein synthesis inhibition reporter; inhibition, % at 38.7 µM; 290,000 tested, 9.2% active; AID 2315; in the data active = inhibition mostly above about 28%, no sharp cut-off; inactive = mostly below about 43%; note: 0% is about no effect
Giardia FBPA inh – inhibitors of Giardia lamblia fructose-1,6-bisphosphate aldolase; A8B2U2; purified Giardia FBPA; 290,000 tested, 0.71% active; Potency, µM (highest dose often 59.6 µM), inactives show top-dose activity, negative = inhibition, hits mostly inhibitors; note: potency is the fitted concentration of half-maximal effect; % is set by controls: 0 for no effect and ±100 for the full control effect; nearly all actives have a fitted effect of over 55% in size
Target sequence (A8B2U2 whole entry, looked up): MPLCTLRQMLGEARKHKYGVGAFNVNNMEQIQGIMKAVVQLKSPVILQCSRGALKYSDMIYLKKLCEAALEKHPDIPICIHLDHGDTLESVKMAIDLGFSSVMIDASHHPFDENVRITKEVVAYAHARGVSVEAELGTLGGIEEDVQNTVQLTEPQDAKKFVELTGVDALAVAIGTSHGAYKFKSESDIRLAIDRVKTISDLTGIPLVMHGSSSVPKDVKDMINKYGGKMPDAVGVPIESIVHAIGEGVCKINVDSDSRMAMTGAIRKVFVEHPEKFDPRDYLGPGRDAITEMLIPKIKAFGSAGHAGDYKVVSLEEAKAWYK
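Giardia FBPA (40 nM reagent) was preincubated 10 min at RT with compound (up to 57.5 uM final), then substrate plus GAPDH/TPI/NAD/arsenate coupling system with diaphorase/resazurin was added; resorufin fluorescence (525/598 nm) was read after 20 min.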
Pf growth 96h – inhibits malaria parasite growth, 96 h; P. falciparum luciferase reporter growth, 96 h; Potency, µM (titrated, usually from 28.7 µM), inactives show at the top dose activity change, negative = inhibition, hits mostly inhibitors; 320,000 tested, 6.9% active; AID 504834; note: potency is the fitted concentration of half-maximal effect; % is set by controls: 0 for no effect and ±100 for the full control effect
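P. falciparum expressing integrated firefly luciferase, in erythrocytes at 2% hematocrit, 0.05% parasitemia, incubated with compounds 96 h at 37 C, 5% CO2. Growth inhibition read as loss of luminescence; two-generation exposure targets delayed-death apicoplast inhibitors.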
CHX counter – counter-screen hit for Shiga toxin inhibitors, cycloheximide; 300,000 tested, 12% active; max response, %; cell reporter, cycloheximide protein synthesis inhibition counterscreen; AID 2314; in the data active = max response mostly above about 13%, no sharp cut-off; inactive = mostly below about 14%; note: read at 38.3 µM for the half of the compounds with a filed dose; 0% is about no effect
Pf growth 48h – inhibits P. falciparum growth in the first generation, 48 h; P. falciparum luciferase growth in erythrocytes, 48 h; Potency, µM (doses to about 28.7 µM), without a hit: at the highest dose activity change, negative = inhibition, usual class: inhibitors; 310,000 tested, 5.9% active; AID 504832; note: potency is the fitted concentration of half-maximal effect; % is set by controls: 0 for no effect and ±100 for the full control effect
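Luciferase-expressing P. falciparum in infected erythrocytes (2% hematocrit, 0.1% parasitemia final) in RPMI 1640/0.5% Albumax were exposed to compound for 48 hours at 37 C, 5% CO2; growth read as luminescence.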
NS1 inh – blocks influenza NS1 protein function; Potency, µM (titrated, usually from 46.1 µM), for the others: top-dose activity, positive = more growth; 270,000 tested, 0.4% active; calls by dose curve; note: potency is the fitted concentration of half-maximal effect; actives are rising curves; nearly all actives have a fitted effect of over 50% in size
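S. cerevisiae expressing influenza A NS1, grown in glucose, washed, then diluted 1:100 into pH 6.0 -URA galactose medium with 23 nl compound. Growth recovery read as OD600; NS1-free strain serves as control.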
Numbers without * were called inactive; ? = inconclusive; . = no result shown. Only some compounds are listed: those with a hit (about 21% of all), similar ones and a draw of the others. Unless noted, calls come from the whole dose curve; as a rule, active = well fitted curve in the direction sought with a large enough effect; inconclusive = small, poorly fitted or top-dose-only effect, or another doubt; inactive = no such curve, though single readings can be large; an effect the other way counts as inactive or inconclusive.

SMILES	Shiga toxin inh	Giardia FBPA inh	Pf growth 96h	CHX counter	Pf growth 48h	NS1 inh
Cc1cccc(N(CC(=O)NC2CCCCC2)C(=O)CCC(=O)Nc2ccccn2)c1	11.7	13.9%	?	5.9	-3.4%	-0.4%
CC(C)C[C@H](NC(=O)[C@H](C)NC(=O)CNC(=O)[C@H](CCCCN)NC(=O)[C@H](CCCN=C(N)N)NC(=O)[C@H](C)NC(=O)[C@H](Cc1ccccc1)NC(=O)[C@@H](N)CCCN=C(N)N)C(=O)N[C@@H](CCCN=C(N)N)C(=O)N[C@@H](CCC(N)=O)C(=O)N[C@@H](CCCCN)C(=O)N[C@@H](CC(N)=O)C(=O)N[C@H](C(N)=O)C(C)C	-3.7	4.8%	.	-3.9	.	.
N#CCOC(=O)/C=C/c1ccc2c(c1)OCO2	66.6	-1.5%	-18.9%	22.1*	1.3%	-1.9%
CCOC(=O)C1(C)NC(c2cccs2)C2C(=O)N(c3ccc(OC)cc3)C(=O)C21 (stereo not given)	-10.2	-4.5%	?	-2.6	2.9%	-4.0%
O=C(NCc1cccnc1)Nc1ccc(Br)cc1	20.7	25.9%	?	29.5*	-10.2%	-9.9%
CCCCCOC(=O)c1[nH]c2c(c1C)C(=O)C(C(=O)OC)C(C)C2 (stereo not given)	38.2	-1.0%	.	26.0*	.	-31.5%
CS(=O)(=O)Nc1c(O)ccc2c1CCC[C@H]2C1=NCCN1	.	1.0%	.	.	.	.
COc1ccccc1-n1c(O)c(/C=N/NC(=S)Nc2ccccc2)c(=O)[nH]c1=S	31.8	?	11.1%	21.6*	47.7%	9.4%
COC(=O)c1ccc(NC(=O)CCn2c(=O)oc3ccccc32)cc1	40.4*	-5.3%	.	28.7*	-6.8%	-7.6%
NC(=O)C1CCCN(S(=O)(=O)c2ccc3ccccc3c2)C1 (stereo not given)	-5.3	10.3%	-4.8%	-2.9	2.1%	5.3%
O=C(NC(=S)Nc1ccc(Br)cc1)C1CCCCC1	-9.6	.	-4.9%	8.6	?	2.4%
Cc1cc(C)c(C(=O)CN2C(=O)NC3(CCCCC3)C2=O)cc1C	34.3*	0.3%	24.4%	20.9*	11.4%	.
COc1ccc(C2=CC(=O)OC(C)(c3ccccc3)O2)cc1 (stereo not given)	24.2	-3.1%	95.7%	1.9	11.7µM*	-7.1%
CCOc1ccc(/C=N/NC(=O)Cc2ccccc2)cc1CN1CC2CC(C1)c1cccc(=O)n1C2 (stereo not given)	.	.	-17.7%	.	6.57µM*	.
CCN1CCCC1CNC(=O)c1ccc(N2CCOCC2)c(NS(=O)(=O)c2ccc(OC)cc2)c1 (stereo not given)	-5.2	-20.2%	15.6%	-1.8	-19.1%	.
CC(C)C[C@H](NC(=O)OC(C)(C)C)c1nnc(SCc2ccccc2)o1	37.2	-3.3%	.	-0.5	8.28µM*	-6.0%
COc1cccc(OC)c1C(=O)Nc1c(C)n(C)n(-c2ccccc2)c1=O	14.1	9.5%	10.4µM*	-1.4	5.2%	17.5%
O=C(c1cnn(Cc2ccccc2)c1)N1CCN(S(=O)(=O)/C=C/c2ccccc2)CC1	.	.	-29.1%	.	?	.
CNC(=O)CSc1nc2cc(S(=O)(=O)Nc3ccccc3OC)ccc2o1	-8.9	-14.0%	-16.5%	-3.6	14.6%	-8.3%
CCn1nc(C)c(Br)c1-c1nc(CS(=O)(=O)c2ccsc2)no1	25.7	2.4%	49.7%	28.0*	24.6%	-11.0%
CSc1cccc(NC(=O)NNC(=O)C2CCN(S(=O)(=O)N(C)C)CC2)c1	-5.7	20.6%	-8.2%	-8.8	14.0%	-6.0%
COc1ccc(-n2nc3c(c2NC(=O)C2CC(=O)N(c4ccccc4)C2)CS(=O)(=O)C3)cc1 (stereo not given)	20.3	.	16.6%	0.6	3.2%	10.5%
COCc1cc(=O)n2[nH]c(SC)nc2n1	-2.1	-15.2%	-20.1%	-3.4	2.0%	0.7%
COc1ccc(/C=N/NC(=O)c2ccncc2)cc1CN1CCN(c2ccc(F)cc2)CC1	-6.1	0.0%	3.7µM*	1.9	-2.4%	.
Cc1ccc(CNC(=O)C2CCN(S(=O)(=O)c3ccc(Br)s3)CC2)cc1	-6.7	1.1%	34.3%	-0.9	-11.8%	1.9%
SMILES	Shiga toxin inh	Giardia FBPA inh	Pf growth 96h	CHX counter	Pf growth 48h	NS1 inh
CCOc1ccccc1C1C2=C(COC2=O)Nc2cc3c(cc21)OCO3 (stereo not given)	-14.3	-8.2%	10.4µM*	-1.9	?	1.8%
Cc1cc(C(=O)NCc2ccccc2)no1	61.3	0.0%	-13.0%	-2.8	8.7%	-1.2%
O=C(Nc1cnccn1)c1ccncc1	-2.2	12.9%	4.7%	0.8	13.9%	2.5%
O=C(N/N=C/c1c(F)c(F)c(F)c(F)c1F)c1ccc(Cn2cc(Br)cn2)o1	-4.3	5.9%	?	-1.2	-19.0%	-1.6%
Cc1ncc(CO)c(/C=N/N=C/c2ccccc2O)c1O	34.3	-6.9%	-8.1%	16.0*	?	12.7%
CN(/N=C/c1ccncc1)c1cnc2ccccc2n1	75.3*	-2.4%	?	47.9*	0.0%	.
COc1ccc(NC2CCCN(C(=O)c3ccc4[nH]c(C)c(C)c4c3)C2)cc1 (stereo not given)	-12.6	-11.2%	13.1µM*	-2.1	?	0.2%
